Source: PubChem BioAssay
Spn PMK inh – S. pneumoniae PMK inhibitors, primary screen, biochemical, mevalonate pathway, pilot trial included; phosphomevalonate kinase (Streptococcus pneumoniae D39); purified PMK, PK/LDH-coupled NADH absorbance 340 nm; inhibition, % at 10 µM; actives 0.49% (n = 65,000); AID 539, 2006;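 active = top-ranked compounds by inhibition in the single 10 µM screen, taking a fixed number of the strongest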;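 note: 0% = full reaction with DMSO carrier and 100% = background rate without enzyme reaction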
Fluor 339 460 – intrinsic fluorescence of library compounds, ex339/em460 – biochemical, MLSMR library, data from DPM-DC assay, artefact control, profiling panel; compound autofluorescence, ex339/em460 nm, NADH buffer; hits give high values; 1 = no-compound wells, NADH background; fluorescence fold increase at 10 µM; actives 5.5% (n = 65,000); AID 709, 2007;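 active = at 10 µM, mean starting fluorescence two-fold or more over control wells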;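 note: signal is the first read of a kinetic run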
Abs 340nm – compound light absorbance at 340 nm, profiling panel, artefact control, biochemical, MLSMR library, data from PS, PMK, MK assays. compound absorbance at 340 nm, fold over control. fold change at 10 µM. 65,000 tested, under 10 active;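 active = at 10 µM dose, initial 340 nm absorbance at least 2 fold that of control wells; inactive = change under 2 fold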;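 note: initial absorbance extrapolated from kinetic A340 decline of NADH oxidation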
DPM-DC inhibit – S. pneumoniae DPM-DC inhibitors, primary screen, biochemical, PK/LDH-coupled NADH fluorescence. diphosphomevalonate decarboxylase (Streptococcus pneumoniae D39). purified DPM-DC. calls only at 10 µM. actives 0.49% (n = 65,000). AID 556, 2006;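 active = the 320 compounds with the highest percent inhibition in the single-dose primary screen, excluding strongly autofluorescent ones, cut at about 32% in these data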;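 note: kinetic rate of NADH fluorescence loss reporting ADP formed by the decarboxylase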
NADH coupling – inhibitors of PK/LDH coupling enzymes, profiling panel, artefact control, biochemical, MLSMR library; coupled PK/LDH NADH assays, four targets; actives 0.02% (n = 65,000); AID 774, 2007; IC50, µM (series often up to 10 µM), without a hit: at the highest dose inhibition;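 active = single-dose screening hits from any of four coupled enzyme assays that gave an IC50 when retested across doses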;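 note: the DPM-DC format reads NADH fluorescence rather than 340 nm absorbance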
MK inhibit – S. pneumoniae MK inhibitors, primary screen, biochemical, PK/LDH-coupled NADH absorbance | purified MK, PK/LDH-coupled NADH absorbance 340 nm | AID 555, 2006 | actives 0.48% (n = 65,000) | inhibition, % at 10 µM | mevalonate kinase [Streptococcus pneumoniae D39];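 active = ranked among the strongest by inhibition in the single 10 µM screen, a fixed top-ranked set picked for dose follow-up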
Starred values were filed as active, the others as inactive; i = inactive; / = no result shown; + = active, no number. Shown are actives, neighbours in structure and some others; about 6.3% of the full set was active somewhere.

SMILES	Spn PMK inh	Fluor 339 460	Abs 340nm	DPM-DC inhibit	NADH coupling	MK inhibit
Cc1ccc2c(c1)N(CCCC(=O)NCCCN1CCCC1=O)C(=O)CO2	0	1	1	i	4%	9
COc1ccc(-n2nnc3c(SCC(=O)N4CCCc5ccccc54)ncnc32)cc1	9	1.1	1	i	3%	0
CCC(=O)N(Cc1ccc2c(c1)OCO2)Cc1cc2cc(OC)ccc2[nH]c1=O	18	1.7	1	i	15%	17
Cc1sc2nc3n(c(=O)c2c1C)Cc1ccccc1-3	10	3.7*	1.1	/	7%	3
COCCOC(=O)c1c(C)oc2ccc(NS(=O)(=O)c3ccc(F)cc3)cc12	0	1	0.99	+	5%	10
COC(=O)/C=c1\sc2ncnn2c1=O	2	1	1	i	1%	1
N=C1C=CC=C2C1=NC1(CCCCC1)N2O	2	1.1	1.1	i	3%	6
O=C(Nc1cccc2c1C(=O)NC2=O)c1ccc(S(=O)(=O)N2CCCC2)cc1	16	2.3*	1	i	8%	5
COc1ccccc1N1CCN(C(=O)CSc2nnc(NC(=O)c3ccco3)s2)CC1	12	0.73	1	+	15%	0
CC(=O)C1=C(O)C(=O)N(c2cccc(C(=O)O)c2)C1c1ccc(F)cc1 (stereo not drawn)	9	1.1	1.1	i	10%	11
COC(=O)c1[nH]c2cccc(OC)c2c1NC(=O)CN1CCN(c2cccc(OC)c2)C(C)C1 (stereo not drawn)	10	3*	1.1	i	13%	4
CCOC(=O)c1cnn(-c2cc(C)c3cc(C)cc(C)c3n2)c1N	0	1	1	i	2%	1
COc1ccc(-c2cc(C(F)(F)F)nc(SCC(=O)NCc3ccco3)n2)cc1OC	12	2.7*	1	/	4%	9
COc1ccc(CNC(=O)C(C)N(Cc2ccco2)C(=O)c2snc(C(N)=O)c2N)cc1 (stereo not drawn)	13	2.2*	1	i	13%	12
Cc1ccc(CN(CC(=O)NCCc2ccccc2)C(=O)CCCC(=O)Nc2cc(C)on2)cc1	14	1.1	1	i	7%	7
Cc1ccc2[nH]c(C(=O)O)c(NC(=O)CN3CCN(c4cccc(C)c4C)CC3)c2c1	9	1.1	1	i	9%	10
Cc1ccc(-c2noc(-c3ccccc3Br)n2)cc1	2	1.1	1	i	3%	6
COc1ccc2[nH]cc(C(=O)CN3CCCC(C)C3)c2c1 (stereo not drawn)	25*	1.1	1.1	i	10%	4
COc1cc(-c2nc3ccccn3c2NCC2CCCO2)ccc1O (stereo not drawn)	15	3.7*	1.1	/	8%	0
CCC(=O)Nc1nonc1-c1nc2ccccc2n1Cc1ccc(Cl)c(Cl)c1	20	2.2*	1	i	11%	3
O=C1c2ccccc2C(O)(Cc2ccccc2)N1c1ccc2c(c1)OCO2 (stereo not drawn)	16	1.1	1	i	7%	0
CCOC(=O)c1[nH]c2ccccc2c1NC(=O)CC(C)(C)C	3	1.7	1.1	i	8%	4
COc1ccc2[nH]c(=O)c(CN(C(C)=O)c3cccc(C)c3)cc2c1	7	3.2*	1.1	i	5%	0
O=C(NCN1C(=O)C2C3C=CC(C3)C2C1=O)OC1CCCCC1 (stereo not drawn)	6	1.1	0.99	i	3%	3
CCN(CC)c1ccc2cc(NC(=O)CCC(=O)O)c(=O)oc2c1	4	3*	0.99	/	3%	8
COC(=O)C1=C(C)NC2=C(C(=O)CCC2)C1c1ccsc1 (stereo not drawn)	0	1.9	1.1	i	6%	2
CC(=O)Nc1cccc(NC(=O)c2oc3ccccc3c2C)c1	0	1.1	1	i	1%	11
COc1ccc(-c2cc(C(=O)Nc3ccccc3SC)no2)cc1OC	10	2.2*	1.1	i	5%	3
